About 4,000 (1.1%) of roughly 380,000 compounds were called active. Not shown: some 3% with an inconclusive outcome. The entries come from a sample that favours actives as a whole. Unmarked numbers belong to inactive results. The call rests on the fitted dose curve; in most records, active means well fitted activation curve with a large enough effect; inconclusive means small, poorly fitted or top-dose-only effect; inactive means no such curve, though single readings can be large or run the other way.
Potency means the concentration at half of the fitted maximal effect.

The assay in a line: qHTS Assay to Identify Small Molecule Activators of BRCA1 Expression. Further: nearly all actives have a fitted effect of over 80% in size. To be noted: MCF7-BRCA1-FFLuc reporter, luminescence, 48 h; series mostly up to 46.1 µM; activation: at the top concentration. The gist of the method: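 48 h compound treatment of MCF7-BRCA1-FFLuc cells (phenol-red free MEM, 37 °C), then 15 min with luciferase substrate and luminescence imaging.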
A general note: In qHTS, concentration-response curves come from the screen itself.
In the case of `Cc1ccccc1CSc1nnc(CCCCCNC(=O)OC(C)(C)C)o1`, the “activation” value was -22%. On the same count and under the same terms, the figure for `COc1ccc(NC(=O)CCNS(=O)(=O)c2ccc3c(c2)CCCC(=O)N3)cc1Cl` is 0%.

For `Cc1cc2ccccc2n1CCNC(=O)c1ccc(F)cc1`, the “activation” value is -31.6%. Same read-out and setting: the figure for `CC1CCN(C2=NC(=O)/C(=C/c3cn[nH]c3-c3ccccc3)S2)CC1` is 15.9%; for `Cc1nc2ccc(NC(=O)C3CCCCC3)cc2s1` it is 22.7%. Turning to `CCOC(=O)CSc1nnc(CNc2ccc(F)cc2)o1`, the “activation” value was -0.722%.

For the compound `COc1ccccc1Nc1ncc(C(C)=O)c(C)n1`, the Potency was 10 µM (active). On to `C/C(=N\NC(=O)c1cccnc1)c1ccc(-n2ccnc2)cc1`, for which the “activation” value was 14.6%.

As to `C(=Nc1ccc(/C=C/c2ccnc3ccccc23)cc1)Nc1ccc(/C=C/c2ccnc3ccccc23)cc1`, the “activation” value is -8.64%. The same measure, in the same setting: next, `O=C(COc1ccc(Cl)cc1)NCCSc1ccccc1`: 51.9%. As to `CCCNC(=O)CCc1c(C)nc2c(c(C)nn2-c2ccc(C)cc2)c1C`, the “activation” value was -11.4%. Consider `COc1cccc(CC(=O)OCC(=O)NCc2ccc3c(c2)OCO3)c1`, for which the “activation” value was -10.7%. The same measure, in the same setting: next, `Cc1cccc(NC(=O)Cn2c(=O)n(CCC(C)C)c(=O)c3cccnc32)c1`: -3.64%; `O=C(Nc1nnc(SCc2c(Cl)cccc2Cl)s1)C1CCCO1` (centres undefined): 4.62%. As to `Cc1ccc(-c2ccc(C3=CC(=O)CC(C)(C)C3=O)cc2)cc1`, the Potency was 2.24 µM (active). On to `CCOc1ccc(OCC)c(NC(=O)c2c(C)nn(-c3ccccc3)c2-n2cccc2)c1`, for which the “activation” value is 65.8%.

Regarding `CC(C)C[C@H](NC(=O)NCCc1ccc(Cl)cc1)C(=O)O`, the “activation” value is -20.5%. On the same count and under the same terms, next, `COC(=O)c1ccccc1NC(=O)Cn1c(=O)cc(C)c2c(C)nn(-c3cccc(Cl)c3C)c21`: 4.63%; `O=C(CSc1nnc(-c2ccncc2)n1-c1ccccc1)Nc1ccc(Cl)c(Cl)c1`: -9.9%.

Regarding `N#Cc1nc(/C=C/c2ccc(F)cc2)oc1NCc1ccc(F)cc1`, the “activation” value is 4.74%. As to `CCSc1ccccc1C(=O)Nc1ccc2c(c1)OCO2`, the Potency was 11.2 µM (active).

Consider `N/C(=N\OC(=O)CC1CCCCC1)c1ccccc1`, for which the “activation” value is 18%. As to `O=C(c1ccc2c(=O)n(Cc3ccco3)c(=S)[nH]c2c1)N1CCCC1`, the “activation” value is -11.9%. The same measure, in the same setting: the figure for `CC(C)(C)c1ccc(CN2C(=O)c3ccccc3S2(=O)=O)cc1` is 69.5%; for `C/C(=N\NC(=O)c1cccc([N+](=O)[O-])c1)c1cccnc1` it is -22.5%. As to `Fc1ccc2nc(N3CCCCC3)sc2c1`, the Potency is 4.47 µM (active). With `CCOc1ccc(NC(=O)Nc2ccc(N(C)C(C)=O)cc2)cc1`, the “activation” value was -10.8%. On the same count and under the same terms, next, `CC(C)NC(=O)CSc1ccccc1C(=O)NCc1ccc2c(c1)OCO2`: -1.15%; `CCc1ccc(C(=O)CC2(O)C(=O)N(CCc3ccccc3)c3ccc(Br)cc32)cc1` (centres undefined): -66.1%. Turning to `Cn1cc([N+](=O)[O-])c(C(=O)Nc2ccc3c(c2)OCCO3)n1`, the “activation” value is 78.5%. On to `c1csc(-c2nc(-c3ccncc3)no2)c1`, for which the Potency is 4.47 µM (active). For `Cc1cccc(N2CCN(C(=O)c3cc4c(=O)oc5ccccc5c4s3)CC2C)c1` (centres undefined), the “activation” value is 1.26%. The same measure, in the same setting: next, `CCC(C(=O)Nc1cccc(Cl)c1C)n1nc(-c2ccc(C)cc2)ccc1=O` (centres undefined): -24.6%; `COc1ccc(NC(=O)CSc2ccc(-c3ccco3)nn2)c(OC)c1`: -0.876%.

`Fc1cccc(Cc2c(-c3ccc(Cl)cc3)nc3ccc(Cl)cn23)c1`: the “activation” value was 18%. For the compound `COc1ccc(S(=O)(=O)Nc2cccc3cccnc23)c(N)c1`, the “activation” value was -64.9%. Take `CCOC(=O)c1ccc(NC(=O)C2CC(=O)NC(=Nc3ccc(C)c(C)c3)S2)cc1` (centres undefined): the “activation” value is 2.36%. Still for that read-out and setting: next, `CC(=O)c1ccc[n+](C(C)CCC(C)[n+]2cccc(C(C)=O)c2)c1` (centres undefined): 16.4%; `CC1(C)CCc2cc(S(=O)(=O)N3CCN(c4nc(-c5cccs5)nc5ccccc45)CC3)ccc2O1`: 13.7%.

Take `Cc1ccc(-c2nc(-c3ccncc3)no2)c(C)c1`: the Potency is 5.01 µM (active).

In the case of `Cc1cc(OC(C)C(=O)Nc2sc3c(c2C(N)=O)CCCC3)ccc1Cl` (centres undefined), the “activation” value was 9.91%. The same measure, in the same setting: the figure for `CCOC(=O)Cc1ccc(NC(=O)Nc2c[nH]c(=O)[nH]c2=O)cc1` is 9.34%.

Regarding `CCn1nnnc1SCC(=O)c1ccc(C)cc1C`, the Potency was 6.31 µM (active).

Take `O=C(Cn1ncc(N2CCCC2)c(Br)c1=O)c1ccc(Cl)cc1`: the Potency was 1.41 µM (active). For the compound `CS(=O)(=O)c1ccc(C(=O)NNC(=O)c2cccs2)cc1`, the “activation” value was 1.26%.

Take `CN(C(=O)C1CCOC1)c1nnc(-c2cccnc2)s1` (centres undefined): the “activation” value is -2.74%. Turning to `CCOC(=O)C1CCCN(CC(=O)Nc2cc(C)c3c(=O)oc4ccccc4c3n2)C1` (centres undefined), the “activation” value is 2.55%. Regarding `c1csc(-c2nnc(COc3ncnc4sccc34)o2)c1`, the “activation” value was -5.83%. On the same count and under the same terms, the figure for `CCc1nnc(NC(=O)C2CCCN2S(=O)(=O)c2ccccc2)s1` (centres undefined) is 1.72%. In the case of `O=C(CC(=O)c1cccnc1)c1ccccc1`, the “activation” value was -40.2%.

With `O=C(CS(=O)(=O)c1cccc2nsnc12)N1CCN(c2cccc(Cl)c2)CC1`, the “activation” value is -5.64%.

Turning to `O=C(COC(=O)c1ccccn1)NNC(=O)c1ccc([N+](=O)[O-])cc1`, the “activation” value was 0.358%. As to `COc1ccc(NC(=O)Cn2c(=O)n(Cc3ccc(C(=O)NCc4ccccc4Cl)cc3)c(=O)c3ccccc32)cc1`, the “activation” value is 7.5%. Still for that read-out and setting: the figure for `NS(=O)(=O)c1ccc(NC(=S)NNC(=O)c2cccs2)cc1` is 0%. Regarding `CCCCOC(=O)Nc1nnc(CC(=O)NCc2ccccc2)s1`, the “activation” value was -16.7%. Still for that read-out and setting: next, `Cc1ccc2c(c1)c1c(c(=O)n(-c3ccccc3)c(=O)n1CC(=O)c1ccc(Cl)cc1)n2C`: 3.56%; `CN(C)/C=C/C(=O)c1cnc2sccn2c1=O`: -21.1%.

In the case of `Cc1ccc(-c2nc3ccc(Cl)cn3c2Cc2ccccc2)cc1`, the Potency was 10 µM (active).

Consider `CCC(C)c1ccc(NC(=O)COC(=O)C2CCCC2)cc1` (centres undefined), for which the “activation” value is 63.6%. Consider `CCS(=O)(=O)n1nc(-c2ccccc2)nc1SCc1ccccc1`, for which the Potency is 3.98 µM (active). Regarding `CCc1ccccc1NC(=O)Cn1c(=O)n(-c2cccc(C)c2)c(=O)c2c1c1cc(OC)ccc1n2C`, the “activation” value was -19%. The same measure, in the same setting: the figure for `O=C(NC(=S)Nc1ccc(Br)cc1F)C1CCCCC1` is 34.2%; for `CNC(=O)c1nnc(Cc2ccc(Cl)cc2)o1` it is 27.6%; for `O=CN1CCN(C(=O)c2ccc3c(c2)OCO3)CC1` it is 5.32%. Same read-out and setting: the figure for `CCc1nc2onc(C)c2c(=O)n1CC(=O)O` is 0.973%. With `Cc1ccc(-c2nc(=N)sn2Cc2ccccc2)cc1`, the “activation” value is 0%. Still for that read-out and setting: next, `CNc1ccc(-c2nc(-c3ccccc3C)no2)cc1[N+](=O)[O-]`: -0.0312%. Same read-out and setting: the figure for `O=C1N(Cc2ccccc2)c2ccc(Cl)cc2C1(O)c1c[nH]c2ccccc12` (centres undefined) is -30.5%. Take `COc1ccc(Cl)cc1NC(=O)Cn1c(=O)c2ccccc2n2nncc12`: the “activation” value is 1.86%. Still for that read-out and setting: the figure for `CN(Cc1ccccc1)c1ncnc2onc(-c3ccc(F)cc3)c12` is -18.2%. As for `CCOC(OCC)c1ccc(/C=C\c2nccc(N)n2)cc1`, the Potency is 3.16 µM (active). With `COc1cncc(-c2cnc3sc(NCCc4ccccn4)nn23)c1`, the “activation” value was -32.3%. The same measure, in the same setting: the figure for `CCN(CC)C(=O)C1=C(C)N(Cc2ccc(OC)cc2)C(=O)C(CC(=O)NCc2ccco2)C1` (centres undefined) is -12.6%; for `CCOc1ccc(NC(=O)CSc2nnc3c(n2)[nH]c2ccc(S(=O)(=O)N4CCOCC4)cc23)cc1` it is 8.86%.

Turning to `CCn1c(=O)n(CC)c2cc(N3CCCC3)c(NC(=O)c3ccccc3Br)cc21`, the “activation” value is -43.1%.

Consider `Cc1cc(C(=O)COc2ccc(Br)cc2F)c(C)n1C1CC1`, for which the “activation” value was 45.1%. Same read-out and setting: the figure for `O=C(COc1ccccc1Cl)N1CCCCCCC1` is 33.8%; for `Cc1oc2ncnc(N3CCCCC3)c2c1C(=O)N1CCN(c2cccc(Cl)c2)CC1` it is -29.6%. As to `COc1ccc2[nH]cc(CCN3C(=O)c4ccc(C(=O)O)cc4C3=O)c2c1`, the Potency was 10 µM (active).

Regarding `Cc1ccnc(NC(=O)c2ccc(NC(=O)c3ccco3)cc2)c1`, the Potency is 11.2 µM (active). Regarding `N#Cc1ccc(C2N=C(c3ccccc3)NO2)cc1` (centres undefined), the Potency was 2.51 µM (active).

As for `CCOc1ccc(C(O)Cn2c(=N)n(CCN3CCCCC3)c3ccccc32)cc1` (centres undefined), the “activation” value was -32.1%. Take `CC1CCN(Cc2nc(-c3ccc(Cl)cc3)no2)CC1`: the Potency is 8.91 µM (active). In the case of `Nc1nc(SCc2cccc(Br)c2)n[nH]1`, the “activation” value was -2.4%.

With `O=C(Nc1ccc2c(c1)OCCO2)C1CCCN(c2ncccn2)C1` (centres undefined), the Potency was 10 µM (active). `CCc1nc2c(cnn2-c2ccc(C)cc2)c(=O)n1-c1ccc(C)cc1`: the “activation” value was -12.1%. The same measure, in the same setting: next, `Cc1cc(C)c(NC(=O)CN2CCCCCC2)c(C)c1`: 86.6%; `CCOC(=O)c1cc(OC(=O)c2ccccc2Cl)n(-c2ccccc2)n1`: 3.87%. Still for that read-out and setting: next, `N#Cc1cccc(CSc2ncnc(N)n2)c1`: -4.83%. `CC(C)(C)c1ccc(OC2=CS(=O)(=O)c3ccccc32)cc1`: the Potency was 12.6 µM (active). As for `CCC(C)(C)NC(=O)C(c1ccccn1)N(C(=O)c1csnn1)c1ccccc1` (centres undefined), the “activation” value is -9.03%. Still for that read-out and setting: the figure for `Cc1snc(SCc2c(F)cccc2Cl)c1C#N` is -0.438%.

As for `C=CCNC(=O)c1cc(-c2ccccc2O)on1`, the Potency was 5.62 µM (active). Take `O=C(CN1CCC(NC(=O)Nc2ccccc2)CC1)Nc1cccc([N+](=O)[O-])c1`: the “activation” value is -1.04%.

With `NS(=O)(=O)c1ccc(NC(=O)CSc2nnc3c(n2)[nH]c2ccccc23)cc1`, the “activation” value was 0%. For `O=C(COc1ccccc1)OCc1cc(=O)n2nc(-c3cccs3)sc2n1`, the “activation” value was 0%.

Consider `COc1cc2nc(N3CCCN(C)CC3)nc(NC(C)C)c2cc1OC`, for which the “activation” value was 4.14%. `CC1=Nc2cc(C(=O)N3CCC(C)CC3)ccc2Sc2ccc(Cl)cc21`: the “activation” value is -35.4%. Consider `O=C(Nc1ccccc1)c1ccc2c(c1)OCCCO2`, for which the Potency was 12.6 µM (active). In the case of `COc1ccc(Cc2nc3ccc(C(=O)NCC4CCOCC4)cc3o2)cc1OC`, the “activation” value is -5.09%.

As for `CN1C(=O)/C(=C/C=C2\SCCN2C)OC1=S`, the Potency was 5.62 µM (active).

Take `CCOC(=O)c1c(-c2ccc(OC)cc2)oc2ccc(OCc3ccc(C(=O)OC)cc3)cc12`: the “activation” value is 11.6%. As to `Cc1cccc(C(=O)OC(C)CN2CCN(C)CC2)c1` (centres undefined), the Potency is 8.91 µM (active). For `CCOc1ncccc1C(=O)Nc1ccc2c(c1)OCCO2`, the “activation” value is -13.2%.

The values are drawn from PubChem BioAssay AID624202 (National Center for Advancing Translational Sciences (NCATS), 2012).
